Experimental data published in the supplement of paper PMC13380429.
A number with no mark means an inactive call.

Tested on: Vero E6 infected with SARS-CoV-2
Assay: inhibition of SARS-CoV-2 cytopathic effect; higher = more antiviral protection, active = above 15
Conditions: 48 h

Row | SMILES | inhibition of SARS-CoV-2 cytopathic effect (1 nM) | inhibition of SARS-CoV-2 cytopathic effect (8.33 nM) | inhibition of SARS-CoV-2 cytopathic effect (100 nM) | inhibition of SARS-CoV-2 cytopathic effect (833.33 nM) | inhibition of SARS-CoV-2 cytopathic effect (10000 nM)
1 | O=C(CCCCCCC(=O)Nc1cccnc1)NO [pyroxamide] | 0.71% | -1.1% | 0.72% | -1.43% | -5.97%
2 | CC(C)N(C[C@H]1O[C@@H](n2cnc3c(N)ncnc32)[C@H](O)[C@@H]1O)[C@H]1C[C@@H](CCc2nc3cc(C(C)(C)C)ccc3[nH]2)C1 | 1.37% | 1.4% | 1.55% | 3.8% | 4.66%
3 | Nc1cccc2c1C(=O)N(C1CCC(=O)NC1=O)C2=O (stereo not given) [pomalidomide] | 1.4% | -0.68% | 2.15% | 0.83% | 2.41%
4 | CC1(C)CC[C@]2(NC(=O)C(C)(F)F)CC[C@]3(C)[C@H](C(=O)C=C4[C@@]5(C)C=C(C#N)C(=O)C(C)(C)[C@@H]5CC[C@]43C)[C@@H]2C1 [Omaveloxolone (RTA-408)] | 4.28% | 6.39% | 3.8% | 17.2% (active) | -13.7%
5 | O=c1ccc2ccc(OCCCCN3CCN(c4cccc5sccc45)CC3)cc2[nH]1 [brexpiprazole] | -0.6% | 2.4% | 2.49% | 2.71% | -8.91%
6 | N=C(NCCCCCCNC(=N)NC(=N)Nc1ccc(Cl)cc1)NC(=N)Nc1ccc(Cl)cc1 [chlorhexidine] | 3.47% | 4.11% | 4.83% | 2.74% | -3.2%
7 | O=S(=O)(c1ccccc1)N(CC(F)(F)F)c1ccc(C(O)(C(F)(F)F)C(F)(F)F)cc1 | 1.99% | 0.95% | -0.31% | 2.71% | -0.14%
8 | O=C(CN1CCNCC1)NC1CCCCC1 [esaprazole] | -1.96% | -1.47% | -0.45% | -0.95% | -1.46%
9 | O=C1Cc2cc(CCN3CCN(c4nsc5ccccc45)CC3)c(Cl)cc2N1 [ziprasidone] | -0.08% | -2.01% | -0.35% | 0.78% | -2.66%
10 | C[C@H](NCc1ccc(OCc2cccc(F)c2)cc1)C(N)=O [safinamide] | 4.62% | 5.34% | 2.52% | 0.07% | -0.48%
11 | CC(c1cc2ccccc2s1)N(O)C(N)=O (stereo not given) [zileuton] | -2.05% | -0.81% | 1.43% | -1.9% | -1.8%
12 | NS(=O)(=O)OC[C@@H]1C[C@@H](n2ccc3c(N[C@H]4CCc5ccccc54)ncnc32)C[C@@H]1O [pevonedistat] | 1.08% | 1.45% | 2.73% | -1.35% | -9.75%
13 | CCCCC/N=c1\ccn(Cc2ccccc2)c2ccccc12 | -2.64% | -0.49% | -2.77% | -0.71% | -9.28%
14 | O/N=C/c1cc[n+](COC[n+]2ccc(/C=N/O)cc2)cc1 [obidoxime] | 1.54% | -0.64% | -1.56% | -1.59% | -2.39%
15 | CC(C)CCC[C@@H](C)[C@H]1CC[C@H]2[C@@H]3CC=C4C[C@@H](O)CC[C@]4(C)[C@H]3CC[C@]12C [cholesterol] | -1.33% | 1.96% | 1.08% | -1.83% | 2.29%
16 | C=C(C)[C@H]1CN[C@H](C(=O)O)[C@H]1CC(=O)O [kainic-acid] | -1.66% | 0.99% | 0.37% | -1.94% | -0.79%
17 | CCN(CC)C(=O)Nc1ccc(OCC(O)CNC(C)(C)C)c(C(C)=O)c1 (stereo not given) [celiprolol] | -3.29% | 0.91% | -0.73% | -0.15% | -0.87%
18 | Cc1cc(O)c(C(=O)N[C@@H](C(=O)N[C@@H]2C(=O)N3C(C(=O)O)=C(CSc4nnnn4C)CS[C@H]23)c2ccc(O)cc2)cn1 [cefpiramide] | -0.65% | -0.72% | 0.85% | 2.35% | 3.6%
19 | Cc1cccc(C(C)c2c[nH]cn2)c1C (stereo not given) [medetomidine] | 0.12% | -1.31% | -1.87% | -1.95% | -1.68%
20 | COC1=C2C[C@@H](C)C[C@H](OC)[C@H](O)[C@@H](C)/C=C(\C)[C@H](OC(N)=O)[C@@H](OC)/C=C\C=C(/C)C(=O)NC(=CC1=O)C2=O [geldanamycin] | 1.08% | 2.06% | 0.35% | -3.32% | -4.4%

Row | SMILES | inhibition of SARS-CoV-2 cytopathic effect (1 nM) | inhibition of SARS-CoV-2 cytopathic effect (8.33 nM) | inhibition of SARS-CoV-2 cytopathic effect (100 nM) | inhibition of SARS-CoV-2 cytopathic effect (833.33 nM) | inhibition of SARS-CoV-2 cytopathic effect (10000 nM)
21 | C[C@H](N[C@@H](CCc1ccccc1)C(=O)O)C(=O)N1CCC[C@H]1C(=O)O [enalaprilat] | -0.58% | 1.11% | -0.39% | 1.61% | 2.39%
22 | COC(F)(F)C(Cl)Cl [methoxyflurane] | 0.46% | 5.27% | 4.68% | 0.29% | -1.64%
23 | O=C(CCCN1CCC2(CC1)C(=O)N(Cc1cccc(F)c1)CN2c1ccccc1)c1ccc(F)cc1 [3'-fluorobenzylspiperone] | 1.1% | 1.76% | 1.3% | 4.46% | 71.7% (active)
24 | [Cl][Ru-]([Cl])([Cl])[Cl].[Na+].c1ccc2[nH]ncc2c1.c1ccc2[nH]ncc2c1 | 2.72% | 0.03% | 1.2% | 5.02% | 18% (active)
25 | c1ccc2c(c1)Sc1ccccc1N2C[C@H]1CN2CCC1CC2 [levomequitazine] | -10.3% | -6.41% | -8.62% | -7.33% | -13.9%
26 | COc1ccc(C(=O)c2ccccc2O)c(O)c1 [dioxybenzone] | 1.95% | -0.38% | -1.57% | -0.76% | 2.94%
27 | C[C@H](N)Cn1ccc2cc(F)c(Cl)cc21 | 1.25% | 4.09% | 1.91% | -2.16% | -0.64%
28 | CNC(=O)N(C)N=O [nitrosodimethylurea] | -0.7% | -0.84% | -4.76% | 1.42% | -2.36%
29 | NC12CC3CC(CC(C3)C1)C2 [amantadine] | 0.16% | 1.94% | 0.25% | 0.33% | 3.28%
30 | CN(C)CC[C@@](O)(c1ccccc1)c1ccccc1Cl [clofedanol] | 1.53% | 1.3% | 1.86% | 1.12% | 2.42%
31 | C[C@]12Cc3c[nH]nc3C[C@@H]1CC[C@@H]1[C@@H]2CC[C@@]2(C)[C@H]1CC[C@]2(C)O [stanozolol] | -3.58% | -5.17% | -4.66% | -3.19% | -5.61%
32 | COc1cc(C2Oc3cc([C@H]4Oc5cc(O)cc(O)c5C(=O)[C@@H]4O)ccc3OC2CO)ccc1O (stereo not given in full) [silibinin] | -0.88% | -0.77% | 0.27% | -1.29% | 1.72%
33 | Cc1ccsc1C(=CCCN1CCC[C@@H](C(=O)O)C1)c1sccc1C [tiagabine] | 1.59% | 1.98% | 0.33% | -3.02% | 0.65%
34 | C[C@@H]1CN(CCCn2c3ccccc3c3ccccc32)C[C@H](C)N1 [rimcazole] | -0.92% | -0.33% | 0.18% | -2.52% | 31.1% (active)
35 | NC(=O)C(c1ccccc1)(c1ccccc1)[C@@H]1CCN(CCc2ccc3c(c2)CCO3)C1 [darifenacin] | -1.18% | 0.61% | 2.83% | 0.42% | -5.65%
36 | OC(CCN1CCCCC1)(c1ccccc1)C1CCCCC1 (stereo not given) [trihexyphenidyl] | -14.3% | -7.63% | -2.35% | -9.38% | -10.1%
37 | Nc1ccn([C@@H]2O[C@H](CO)[C@@H](O)[C@@H]2O)c(=O)n1 [cytarabine] | -0.13% | 2.91% | 2.21% | -1% | -2.58%
38 | Cc1c(C(=O)NN2CCOCC2)nn(-c2ccc(Cl)cc2Cl)c1-c1ccc(I)cc1 | 0.53% | 1.48% | 1.24% | -2.07% | 1.16%
39 | O=C1C(=C(O)/C=C/c2ccc(O)cc2)C(=O)[C@@](O)([C@@H]2O[C@H](CO)[C@@H](O)[C@H](O)[C@H]2O)C(=O)[C@H]1[C@@H]1O[C@H](CO)[C@@H](O)[C@H](O)[C@H]1O | 0.73% | -1.02% | -0.24% | -0.74% | -2.44%
